Source: the supplement of paper PMC4466140

Legend:
Assay in all cases: SPOT peptide array binding signal intensity (averaged, normalized) (arbitrary units (background-subtracted, floor 0; scale differs between SH3 domains)); higher = stronger binding of the SH3 domain to the peptide
AgAbp1 = molecular target: AgAbp1
Summary of the method: (§1)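 GST-SH3 fusions from four yeast species, purified on glutathione Sepharose, were incubated at 10 μg/ml overnight at 4°C on membranes of synthetic 15-mer peptides in which cysteines were replaced with serines. Binding signal is the normalized, background-subtracted spot intensity averaged over replicates, in domain-specific arbitrary units.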

AgBbc1 = molecular target: AgBbc1
Summary of the method: as §1

AgBem1-D1 = molecular target: AgBem1-D1
Summary of the method: as §1

AgBzz1-D1 = molecular target: AgBzz1-D1
Summary of the method: as §1

AgBzz1-D2 = molecular target: AgBzz1-D2
Summary of the method: as §1

AgCyk3 = molecular target: AgCyk3
Summary of the method: as §1

AgFus1 = molecular target: AgFus1
Summary of the method: as §1

AgHof1 = molecular target: AgHof1
Summary of the method: as §1

AgHse1 = molecular target: AgHse1
Summary of the method: as §1

AgLsb1 = molecular target: AgLsb1
Summary of the method: as §1

AgLsb4 = molecular target: AgLsb4
Summary of the method: as §1

AgMyo5 = molecular target: AgMyo5
Summary of the method: as §1

AgNbp2 = molecular target: AgNbp2
Summary of the method: as §1

AgRvs167 = molecular target: AgRvs167
Summary of the method: as §1

AgSho1 = molecular target: AgSho1
Summary of the method: as §1

AgSla1-D1-D2 = molecular target: AgSla1-D1-D2
Summary of the method: as §1

AgSla1-D3 = molecular target: AgSla1-D3
Summary of the method: as §1

CaAbp1-D1 = molecular target: CaAbp1-D1
Summary of the method: as §1

CaAbp1-D2 = molecular target: CaAbp1-D2
Summary of the method: as §1

CaBbc1 = molecular target: CaBbc1
Summary of the method: as §1

CaBem1-D1 = molecular target: CaBem1-D1
Summary of the method: as §1

CaBzz1-D1 = molecular target: CaBzz1-D1
Summary of the method: as §1

CaBzz1-D2 = molecular target: CaBzz1-D2
Summary of the method: as §1

CaCyk3 = molecular target: CaCyk3
Summary of the method: as §1

CaFus1 = molecular target: CaFus1
Summary of the method: as §1

CaHof1 = molecular target: CaHof1
Summary of the method: as §1

CaHse1 = molecular target: CaHse1
Summary of the method: as §1

CaLsb1 = molecular target: CaLsb1
Summary of the method: as §1

CaLsb4 = molecular target: CaLsb4
Summary of the method: as §1

CaMyo5 = molecular target: CaMyo5
Summary of the method: as §1

CaNbp2 = molecular target: CaNbp2
Summary of the method: as §1

CaRvs167 = molecular target: CaRvs167
Summary of the method: as §1

CaRvs167-3 = molecular target: CaRvs167-3
Summary of the method: as §1

CaSho1 = molecular target: CaSho1
Summary of the method: as §1

CaSla1-D1-D2 = molecular target: CaSla1-D1-D2
Summary of the method: as §1

CaSla1-D3 = molecular target: CaSla1-D3
Summary of the method: as §1

ScAbp1 = molecular target: ScAbp1
Summary of the method: as §1

ScBbc1 = molecular target: ScBbc1
Summary of the method: as §1

ScBem1-D1 = molecular target: ScBem1-D1
Summary of the method: as §1

ScBzz1-D1 = molecular target: ScBzz1-D1
Summary of the method: as §1

ScBzz1-D2 = molecular target: ScBzz1-D2
Summary of the method: as §1

ScCyk3 = molecular target: ScCyk3
Summary of the method: as §1

ScFus1 = molecular target: ScFus1
Summary of the method: as §1

ScHof1 = molecular target: ScHof1
Summary of the method: as §1

ScHse1 = molecular target: ScHse1
Summary of the method: as §1

ScLsb1 = molecular target: ScLsb1
Summary of the method: as §1

ScLsb2 = molecular target: ScLsb2
Summary of the method: as §1

ScLsb3 = molecular target: ScLsb3
Summary of the method: as §1

ScLsb4 = molecular target: ScLsb4
Summary of the method: as §1

ScMyo3 = molecular target: ScMyo3
Summary of the method: as §1

ScMyo5 = molecular target: ScMyo5
Summary of the method: as §1

ScNbp2 = molecular target: ScNbp2
Summary of the method: as §1

ScPex13 = molecular target: ScPex13
Summary of the method: as §1

ScRvs167 = molecular target: ScRvs167
Summary of the method: as §1

ScSho1 = molecular target: ScSho1
Summary of the method: as §1

ScSla1-D1-D2 = molecular target: ScSla1-D1-D2
Summary of the method: as §1

ScSla1-D3 = molecular target: ScSla1-D3
Summary of the method: as §1

SpAbp1-D1 = molecular target: SpAbp1-D1
Summary of the method: as §1

SpBbc1 = molecular target: SpBbc1
Summary of the method: as §1

SpBzz1-D1 = molecular target: SpBzz1-D1
Summary of the method: as §1

SpBzz1-D2 = molecular target: SpBzz1-D2
Summary of the method: as §1

SpCyk3 = molecular target: SpCyk3
Summary of the method: as §1

SpHof1 = molecular target: SpHof1
Summary of the method: as §1

SpHof1-2 = molecular target: SpHof1-2
Summary of the method: as §1

SpHof1-3 = molecular target: SpHof1-3
Summary of the method: as §1

SpHse1 = molecular target: SpHse1
Summary of the method: as §1

SpLsb1 = molecular target: SpLsb1
Summary of the method: as §1

SpLsb4 = molecular target: SpLsb4
Summary of the method: as §1

SpMyo1 = molecular target: SpMyo1
Summary of the method: as §1

SpNbp2 = molecular target: SpNbp2
Summary of the method: as §1

SpPex13 = molecular target: SpPex13
Summary of the method: as §1

SpRvs167 = molecular target: SpRvs167
Summary of the method: as §1

SpSla1-D1-D2 = molecular target: SpSla1-D1-D2
Summary of the method: as §1

SpSla1-D3 = molecular target: SpSla1-D3
Summary of the method: as §1

APPPPPRRATPEKKP
SPOT peptide array binding signal intensity (AgAbp1): 79
SPOT peptide array binding signal intensity (AgBbc1): 202
SPOT peptide array binding signal intensity (AgBem1-D1): 24.5
SPOT peptide array binding signal intensity (AgBzz1-D1): 84
SPOT peptide array binding signal intensity (AgBzz1-D2): 29.5
SPOT peptide array binding signal intensity (AgCyk3): ≤ 0
SPOT peptide array binding signal intensity (AgFus1): ≤ 0
SPOT peptide array binding signal intensity (AgHof1): 0.75
SPOT peptide array binding signal intensity (AgHse1): 17
SPOT peptide array binding signal intensity (AgLsb1): 17.5
SPOT peptide array binding signal intensity (AgLsb4): 192
SPOT peptide array binding signal intensity (AgMyo5): 4
SPOT peptide array binding signal intensity (AgNbp2): ≤ 0
SPOT peptide array binding signal intensity (AgRvs167): 209
SPOT peptide array binding signal intensity (AgSho1): 1.5
SPOT peptide array binding signal intensity (AgSla1-D1-D2): ≤ 0
SPOT peptide array binding signal intensity (AgSla1-D3): 1.5
SPOT peptide array binding signal intensity (CaAbp1-D1): 62
SPOT peptide array binding signal intensity (CaAbp1-D2): 58
SPOT peptide array binding signal intensity (CaBbc1): 368
SPOT peptide array binding signal intensity (CaBem1-D1): 1
SPOT peptide array binding signal intensity (CaBzz1-D1): 1050
SPOT peptide array binding signal intensity (CaBzz1-D2): 156
SPOT peptide array binding signal intensity (CaCyk3): 18.5
SPOT peptide array binding signal intensity (CaFus1): 52.5
SPOT peptide array binding signal intensity (CaHof1): 73
SPOT peptide array binding signal intensity (CaHse1): 3
SPOT peptide array binding signal intensity (CaLsb1): ≤ 0
SPOT peptide array binding signal intensity (CaLsb4): 1860
SPOT peptide array binding signal intensity (CaMyo5): 2.5
SPOT peptide array binding signal intensity (CaNbp2): 53
SPOT peptide array binding signal intensity (CaRvs167): 94.7
SPOT peptide array binding signal intensity (CaRvs167-3): 1
SPOT peptide array binding signal intensity (CaSho1): ≤ 0
SPOT peptide array binding signal intensity (CaSla1-D1-D2): 1170
SPOT peptide array binding signal intensity (CaSla1-D3): 3
SPOT peptide array binding signal intensity (ScAbp1): 69
SPOT peptide array binding signal intensity (ScBbc1): 54.8
SPOT peptide array binding signal intensity (ScBem1-D1): ≤ 0
SPOT peptide array binding signal intensity (ScBzz1-D1): 14
SPOT peptide array binding signal intensity (ScBzz1-D2): 10
SPOT peptide array binding signal intensity (ScCyk3): ≤ 0
SPOT peptide array binding signal intensity (ScFus1): 3
SPOT peptide array binding signal intensity (ScHof1): 9.75
SPOT peptide array binding signal intensity (ScHse1): 30
SPOT peptide array binding signal intensity (ScLsb1): 43.8
SPOT peptide array binding signal intensity (ScLsb2): 9
SPOT peptide array binding signal intensity (ScLsb3): 1690
SPOT peptide array binding signal intensity (ScLsb4): 375
SPOT peptide array binding signal intensity (ScMyo3): 111
SPOT peptide array binding signal intensity (ScMyo5): 29.5
SPOT peptide array binding signal intensity (ScNbp2): ≤ 0
SPOT peptide array binding signal intensity (ScPex13): 89.2
SPOT peptide array binding signal intensity (ScRvs167): 963
SPOT peptide array binding signal intensity (ScSho1): 56
SPOT peptide array binding signal intensity (ScSla1-D1-D2): 459
SPOT peptide array binding signal intensity (ScSla1-D3): 3.25
SPOT peptide array binding signal intensity (SpAbp1-D1): 165
SPOT peptide array binding signal intensity (SpBbc1): 2.5
SPOT peptide array binding signal intensity (SpBzz1-D1): 814
SPOT peptide array binding signal intensity (SpBzz1-D2): 1.25
SPOT peptide array binding signal intensity (SpCyk3): 3
SPOT peptide array binding signal intensity (SpHof1): 15.8
SPOT peptide array binding signal intensity (SpHof1-2): 17
SPOT peptide array binding signal intensity (SpHof1-3): 270
SPOT peptide array binding signal intensity (SpHse1): 42.5
SPOT peptide array binding signal intensity (SpLsb1): 10.2
SPOT peptide array binding signal intensity (SpLsb4): 1240
SPOT peptide array binding signal intensity (SpMyo1): 998
SPOT peptide array binding signal intensity (SpNbp2): ≤ 0
SPOT peptide array binding signal intensity (SpPex13): 1
SPOT peptide array binding signal intensity (SpRvs167): 999
SPOT peptide array binding signal intensity (SpSla1-D1-D2): 112
SPOT peptide array binding signal intensity (SpSla1-D3): 3
